Laboratory results as given in PubChem BioAssay AID1159580 (chemical genetic matrix, 2015).
Several values for one entry are separate records, joined by “and”; a condition that tells them apart may be missing. Equal values may be shown once. Out of some 5,500 compounds screened, about 2,000 (36%) were called active. About 18% were inconclusive and are not listed. Rule as the data show it: active = normalized growth mostly below about 0.91 (no sharp cut-off); inconclusive = no clear call, values can overlap the other calls; inactive = mostly above about 0.92. The list shows a part of the results.

Test: chemical genetic growth profiling, strain panel (AID 1159580);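 also: tested at 20 µM; growth read once vehicle control cultures reached saturation at 30 °C; 1 = growth at the plate median or of vehicle wells; lower values mean less growth of the strain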
Details: S. cerevisiae deletion strains, growth OD

Measured: normalized growth

NCCCCN=C(N)N
inactive: locus YAL013W, strain DEP1, hits give low values 1 | locus YAL021C, strain ccr4, hits give low values 1.02 | locus YAL026C, strain drs2, hits give low values 1.03 | locus YAL030W, strain snc1, hits give low values 1.03 | locus YAL040C, strain CLN3, hits give low values 1 | locus YBL061C, strain skt5, hits give low values 1.01 | locus YBR009C, strain hhf1, hits give low values 1.02 | locus YBR021W, strain FUR4, hits give low values 0.983 | locus YBR023C, strain chs3, hits give low values 1.03 | locus YBR171W, strain sec66, hits give low values 1.03 | locus YBR229C, strain ROT2, hits give low values 0.996 | locus YBR231C, strain swc5, hits give low values 1.01 | locus YBR279W, strain paf1, hits give low values 1.01 | locus YCL011C, strain gbp2, hits give low values 1.03 | locus YCL016C, strain dcc1, hits give low values 1.01 | locus YCL029C, strain bik1, hits give low values 0.979 | locus YCL061C, strain MRC1 (second series), hits give low values 1.01 | locus YCL069W, strain vba3, hits give low values 1.02 | locus YCR088W, strain abp1, hits give low values 1.04 | locus YDL005C, strain med2, hits give low values 1.04 | locus YDL035C, strain GPR1, hits give low values 1.02 | locus YDL040C, strain nat1, hits give low values 1.02 | locus YDL074C, strain BRE1, hits give low values 0.992 | locus YDL101C, strain DUN1, hits give low values 0.998 | locus YDL134C, strain PPH21, hits give low values 1.04 | locus YDL185W, strain tfp1, hits give low values 0.976 | locus YDL192W, strain arf1, hits give low values 0.986 | locus YDR001C, strain nth1, hits give low values 1.01 | locus YDR069C, strain doa4, hits give low values 1.02 | locus YDR101C, strain arx1, hits give low values 0.968 | locus YDR137W, strain rgp1, hits give low values 1.04 | locus YDR150W, strain NUM1, hits give low values 1 | locus YDR159W, strain sac3, hits give low values 1 | locus YDR162C, strain NBP2, hits give low values 1.01 | locus YDR195W, strain ref2 1.04 | locus YDR297W, strain sur2, hits give low values 1.02 | locus YDR318W, strain mcm21, hits give low values 1 | locus YDR334W, strain swr1, hits give low values 1.02 | locus YDR335W, strain msn5, hits give low values 1.03 | locus YDR363W, strain ESC2, hits give low values 0.994 | locus YDR388W, hits give low values 0.976 | locus YDR392W, strain spt3, hits give low values 0.992 | locus YDR502C, strain sam2, hits give low values 0.987 | locus YEL003W, strain gim4, hits give low values 1.02 | locus YEL037C, strain rad23, hits give low values 1.02 | locus YEL061C, strain CIN8 (second series), hits give low values 1.03 | locus YEL061C, strain CIN8, hits give low values 1 | locus YER002W, strain NOP16, hits give low values 1.03 | locus YER015W, strain faa2, hits give low values 1.03 | locus YER016W, strain bim1, hits give low values 1.01 | locus YER110C, hits give low values 0.977 | locus YER111C, strain swi4, hits give low values 1.03 | locus YER155C, strain BEM2 (second series), hits give low values 1.02 | locus YER155C, strain BEM2, hits give low values 0.981 | locus YER167W, strain BCK2, hits give low values 0.999 | locus YFR010W, strain ubp6, hits give low values 1.04 | locus YGL078C, strain dbp3, hits give low values 0.981 | locus YGL086W, strain mad1, hits give low values 0.963 | locus YGL167C, strain pmr1, hits give low values 1.02 | locus YGL173C, strain kem1, hits give low values 1.02 | locus YGL227W, strain vid30, hits give low values 1.02 | locus YGL240W, strain doc1, hits give low values 1.02 | locus YGL248W, strain PDE1, hits give low values 1 | locus YGL253W, strain hxk2, hits give low values 1.02 | locus YGR078C, strain PAC10, hits give low values 1 | locus YGR135W, strain pre9, hits give low values 1 | locus YGR229C, strain SMI1, hits give low values 1.01 | locus YGR252W, strain gcn5, hits give low values 1.09 | locus YHR013C, strain ard1, hits give low values 1.12 | locus YHR027C, strain rpn1, hits give low values 1.02 | locus YHR030C, strain SLT2, hits give low values 0.993 and 1.01 | locus YHR079C, strain IRE1 (second series), hits give low values 0.987 | locus YHR079C, strain IRE1, hits give low values 1.01 | locus YHR094C, strain hxt1, hits give low values 0.974 | locus YHR142W, strain chs7, hits give low values 1.05 | locus YHR200W, strain rpn10, hits give low values 0.987 | locus YIL066C, strain RNR3, hits give low values 0.994 | locus YIL073C, strain SPO22, hits give low values 1.03 | locus YIL125W, strain kgd1, hits give low values 0.974 | locus YIR030C, strain dcg1, hits give low values 0.988 | locus YJL092W, strain hpr5, hits give low values 1.02 | locus YJL095W, strain BCK1 (second series), hits give low values 1.03 | locus YJL095W, strain BCK1, hits give low values 1.02 and 0.995 | locus YJL115W, strain asf1, hits give low values 1.03 | locus YJL129C, strain trk1, hits give low values 1.06 | locus YJL134W, strain LCB3, hits give low values 0.998 | locus YJL154C, strain vps35, hits give low values 1.02 | locus YJL164C, strain tpk1, hits give low values 1.02 | locus YJL166W, strain qcr8, hits give low values 1.02 | locus YJL168C, strain set2, hits give low values 0.981 | locus YJL187C, strain SWE1 (second series), hits give low values 0.997 | locus YJL187C, strain SWE1, hits give low values 1.02 | locus YJR043C, strain POL32, hits give low values 0.993 | locus YJR066W, strain TOR1, hits give low values 0.973 | locus YKL009W, strain mrt4, hits give low values 1 | locus YKL068W, hits give low values 0.994 | locus YKL085W, strain MDH1 (second series), hits give low values 0.993 | locus YKL085W, strain MDH1, hits give low values 0.993 | locus YKL160W, strain elf1, hits give low values 1.02 | locus YKL190W, strain CNB1, hits give low values 1.01 | locus YKR001C, strain vps1, hits give low values 0.963 | locus YKR026C, strain gcn3, hits give low values 1.02 | locus YKR091W, strain srl3, hits give low values 1.02 | locus YLL001W, strain dnm1, hits give low values 1.01 | locus YLL026W, hits give low values 1.02 | locus YLL041C, strain sdh2, hits give low values 1.02 | locus YLR027C, strain aat2, hits give low values 1.03 | locus YLR039C, strain RIC1, hits give low values 1.01 | locus YLR058C, strain SHM2, hits give low values 1.01 | locus YLR102C, strain apc9, hits give low values 0.985 | locus YLR113W, strain HOG1, hits give low values 1 | locus YLR221C, strain rsa3, hits give low values 1.01 | locus YLR258W, strain gsy2, hits give low values 1.02 | locus YLR262C, strain YPT6 (second series), hits give low values 1.04 | locus YLR262C, strain YPT6, hits give low values 1.06 | locus YLR268W, strain sec22, hits give low values 0.957 | locus YLR320W, strain mms22, hits give low values 1.02 | locus YLR330W, strain CHS5, hits give low values 0.978 | locus YLR342W, strain FKS1 (second series), hits give low values 1.01 | locus YLR342W, strain FKS1, hits give low values 1.01 | locus YLR357W, strain rsc2, hits give low values 1.05 | locus YLR370C, strain arc18, hits give low values 1.03 | locus YLR371W, strain rom2, hits give low values 0.972 | locus YLR384C, strain iki3, hits give low values 1.03 | locus YLR418C, strain cdc73, hits give low values 1.01 | locus YML016C, strain PPZ1, hits give low values 0.991 | locus YML032C, strain rad52, hits give low values 1.02 | locus YML120C, strain ndi1, hits give low values 1.04 | locus YML124C, strain tub3, hits give low values 0.987 | locus YMR058W, strain fet3, hits give low values 1.02 | locus YMR078C, strain ctf18, hits give low values 0.986 | locus YMR125W, strain sto1, hits give low values 1.03 | locus YMR129W, hits give low values 1.02 | locus YMR205C, strain PFK2, hits give low values 1.02 | locus YMR223W, strain ubp8, hits give low values 1 | locus YMR231W, strain pep5, hits give low values 1.03 | locus YMR263W, strain SAP30, hits give low values 1.01 | locus YMR307W, strain GAS1, hits give low values 1.04 and 0.995 | locus YNL067W, strain RPL9B, hits give low values 1.01 | locus YNL071W, strain lat1, hits give low values 1.02 | locus YNL153C, strain GIM3, hits give low values 1.01 | locus YNL175C, strain NOP13, hits give low values 0.997 | locus YNL183C, strain NPR1, hits give low values 0.959 | locus YNL197C, strain WHI3, hits give low values 1.01 | locus YNL209W, strain ssb2, hits give low values 1.02 | locus YNL224C, strain SQS1, hits give low values 1.01 | locus YNL233W, strain BNI4, hits give low values 0.988 | locus YNL248C, strain rpa49, hits give low values 1.02 | locus YNL250W, strain rad50, hits give low values 0.974 | locus YNL271C, strain bni1, hits give low values 0.976 | locus YNL298W, strain CLA4, hits give low values 0.969 | locus YNL307C, strain MCK1, hits give low values 0.973 | locus YNL322C, strain KRE1 (second series), hits give low values 1.03 | locus YNL322C, strain KRE1, hits give low values 1 | locus YNR049C, strain mso1, hits give low values 1.02 | locus YNR052C, strain pop2, hits give low values 0.995 | locus YOL012C, strain htz1 0.814 | locus YOL147C, strain pex11, hits give low values 0.993 | locus YOR001W, strain rrp6, hits give low values 1.03 | locus YOR061W, strain CKA2, hits give low values 1 | locus YOR069W, strain VPS5, hits give low values 0.994 | locus YOR070C, strain gyp1, hits give low values 1.02 | locus YOR080W, strain dia2, hits give low values 1.03 | locus YOR083W, strain WHI5 (second series), hits give low values 1.01 | locus YOR083W, strain WHI5, hits give low values 1.01 | locus YOR106W, strain vam3, hits give low values 1.04 | locus YOR136W, strain idh2, hits give low values 0.972 | locus YOR144C, strain elg1, hits give low values 0.984 | locus YOR184W, strain ser1, hits give low values 0.985 | locus YOR265W, strain rbl2, hits give low values 1.02 | locus YOR270C, strain vph1, hits give low values 1.05 | locus YOR290C, strain snf2, hits give low values 1.01 | locus YOR316C, strain cot1, hits give low values 0.983 | locus YPL051W, strain arl3, hits give low values 1.01 | locus YPL078C, strain atp4, hits give low values 1.03 | locus YPL106C, strain sse1, hits give low values 1.04 | locus YPL240C, strain hsp82, hits give low values 1.02 | locus YPL256C, strain CLN2, hits give low values 0.994 | locus YPR119W, strain clb2, hits give low values 0.988 | locus YPR141C, strain kar3, hits give low values 0.988 | locus YPR163C, strain tif3, hits give low values 0.975 | locus YPR167C, strain met16, hits give low values 0.986 | strain wtn01, hits give low values 0.939
